Compound activity: PubChem BioAssay, National Center for Advancing Translational Sciences (NCATS)
Shown are actives, neighbours in structure and some others; about 2.7% of the full set was active somewhere.
pAkt inh: inhibitors of Akt phosphorylation; Neuro2A IGF-stimulated pAkt S473 HTRF, 20 min; stronger effect = lower value; activity change, % for hits at 50 µM; 360,000 compounds, 0.32% hits; AID 651550; in the data active = activity change below about -80%; inconclusive = mostly about -51% to -80%; also: % is scaled to controls: 0 for no effect and ±100 for the full control effect
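Neuro2A cells (4,500/well, DMEM with 0.5% FBS) were treated with compound at a single 50 µM final concentration, stimulated with 6 nM IGF for 20 min at 37 °C, and lysed. Phospho-Akt Ser473 was read by HTRF as 665/615 ratio ×10^4.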
RXFP1 antag: blocks the human relaxin receptor RXFP1; activity change, negative = inhibition, % at 57.5 µM; Q9HBX9; 350,000 compounds, 0.59% hits; HEK293-RXFP1, relaxin-stimulated cAMP HTRF, 30 min; stronger effect = lower value;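 active = activity change of -60% or lower, but not beyond a set lower limit; inconclusive = change between -60% and -40%, or beyond the set limit; inactive = change above -40%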; also: % is scaled to controls: 0 for no effect and ±100 for the full control effect
RXFP1 ag: agonists of human relaxin receptor RXFP1. Potency, µM (titrated, usually from 57.5 µM), without a hit: at the top dose activation, usual class: activators. Q9HBX9. HEK293T-RXFP1 cAMP TR-FRET, 30 min; response scale: percent of porcine relaxin response, buffer zero. 370,000 compounds, 0.3% hits. AID 2676; active = well fitted activation curve with a large enough effect; inconclusive = small, poorly fitted or top-dose-only effect; also: potency is read from the fitted curve at half-maximal effect; % is scaled to controls: 0 for no effect and ±100 for the full control effect; nearly all actives have a fitted effect of over 60% in size
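HEK293 cells stably expressing RXFP1, treated 30 min at 37C with compounds plus PDE4 inhibitor Ro 20174; cAMP measured by HTRF TR-FRET. Normalized to buffer and 29 nM porcine relaxin; EC50 by Hill fit.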
gsp ag: activates gsp, the McCune-Albright syndrome mutation; 340,000 compounds, 0.13% hits; AID 624287; Potency, µM (titrated, usually from 76.9 µM), inactives show at the top dose activation (cAMP increase), usual class: activators; gsp mutant cells, cAMP HTRF, 30 min; active = well fitted activation curve with a large enough effect; inconclusive = small, poorly fitted or top-dose-only effect, or another doubt; inactive = no such curve, though single readings can be large or run the other way; cell line not stated here;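 also: phosphodiesterase inhibitor Ro 20-1724 added with compounds to block cAMP breakdown; potency is read from the fitted curve at half-maximal effect; nearly all actives have a fitted effect of over 60% in size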
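Cells in DMEM/10% FBS with G418 were pretreated with compounds in DMSO plus […] (300 uM stock) for 30 min at 37C. cAMP was measured by HTRF (cAMP-d2 plus anti-cAMP antibody-K) after 30 min at room temperature.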
gsp antagonist: antagonizes gsp, the McCune-Albright syndrome mutation; gsp-mutant cells, cAMP HTRF, 30 min; Potency, µM (highest dose often 76.9 µM), inactives show top-dose activity change, negative = inhibition, most hits filed as inhibitors; 340,000 compounds, 0.4% hits; AID 624288; calls by dose curve; cell line not stated here;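 also: intracellular cAMP measured with PDE inhibitor Ro 20-1724 present during compound exposure; potency is read from the fitted curve at half-maximal effect; % is scaled to controls: 0 for no effect and ±100 for the full control effect; nearly all actives have a fitted effect of over 65% in size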
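Cells in G418 medium, seeded 16-24 h, 37C; buffer exchange to DPBS + 1 mM CaCl2, 0.5 mM MgCl2, 0.05% BSA; cpds in DMSO + […] (300 uM stock), 30 min 37C; HTRF cAMP detection.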
ClpP mod: qHTS Assay for Activators of ClpP; 340,000 compounds, 1.9% hits; Potency, µM (highest dose often 57.5 µM), for inactives: at the top dose activity change, negative = active; purified B. subtilis ClpP, FRET peptide cleavage, 20 min; ATP-dependent Clp protease proteolytic subunit (Bacillus subtilis (strain 168)), P80244; active = well fitted falling curve with a large enough effect; inconclusive = small, poorly fitted or top-dose-only effect; inactive = no such curve, though single readings can be large or run the other way; also: potency is read from the fitted curve at half-maximal effect; the source files actives as falling curves though it sought activators and does not explain the sign; nearly all actives have a fitted effect of over 65% in size
Target sequence (P80244 whole entry, looked up): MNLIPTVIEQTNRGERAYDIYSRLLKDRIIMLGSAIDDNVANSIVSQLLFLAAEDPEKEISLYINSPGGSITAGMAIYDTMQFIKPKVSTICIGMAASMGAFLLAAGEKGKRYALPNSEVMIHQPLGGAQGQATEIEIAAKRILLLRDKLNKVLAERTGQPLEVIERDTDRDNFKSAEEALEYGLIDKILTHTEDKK
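Buffer: 100 mM Tris/HCl pH8, 100 mM KCl, 0.05% low protease BSA, 2.5% glycerol, 0.01% Tween-20. ClpP 10 microg/mL final; 20 min RT; delta FRET normalized to ADEP and DMSO controls.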
Numbers without * were called inactive; i = inactive; ? = inconclusive; . = not tested or not shown; ! = a repeat was not active; [ ] = remark or other dose.

SMILES	pAkt inh	RXFP1 antag	RXFP1 ag	gsp ag	gsp antagonist	ClpP mod
COC(=O)c1sccc1S(=O)(=O)N(CC(=O)NCc1ccc(F)cc1)c1ccc(C)c(C)c1	.	-5	25%	.	.	-1%
OC1(c2ccc(F)cc2)CCN(Cc2cccnc2)CC1	i	3	0%	-3%[15.4 µM]	4%	-22%
C[C@H](NC(=O)c1ccccc1Cl)C(=O)OCc1cn2cc(Cl)ccc2n1	i	-7	4%	12%	-12%	-7%
CCCCn1cnc2c([nH]c3ccccc32)c1=O	i	5	0%	7%	2%	?
Cc1c(NC(=O)c2cc(-c3ccccc3)nc3ccccc23)c(=O)n(-c2ccccc2)n1C	i	-32	.	-15%	-8%	1%
CCOC(=O)c1ccccc1NC1OC(=O)c2ccccc21 (configuration not stated)	i	-3	3%	-41%	-3%	28µM*
NC1(c2ccc(-c3nc4ccn5c(=O)[nH]nc5c4cc3-c3ccccc3)cc2)CCC1	.	-62*	.	.	.	5%
Cc1ccc2c(C(=O)CN3CCC(C(N)=O)CC3)c(C)[nH]c2c1	.	.	4%	.	.	.
CC(C)Oc1ccc(C(CCN)C2CCCCC2)cc1 (configuration not stated)	i	-75*	0%	0%	13%	.
COc1ccccc1C1c2ccc3ccccc3c2Oc2ncn(CCN(C)C)c(=N)c21 (configuration not stated)	i	-79*	2%	-19%[15.4 µM]	12%	.
COc1ccc(-c2cc(C(F)(F)F)nc(-n3cncn3)n2)cc1	i	-3	5%	-7%	10%	20µM*
Cn1c2ccccc2c2c(C(=O)N3CCN(c4cccc(Cl)c4)CC3)cn(C3CCCCC3)c(=O)c21	.	-15	6%	.	.	?
N/C(=N/OCc1cccc([N+](=O)[O-])c1)c1nonc1N	i	11	0%	?	8%	11µM*
NC(=O)c1nsc(C(=O)N(c2ccc(Cl)cc2)C(C(=O)NCC2CCCO2)c2cccs2)c1N (configuration not stated)	i	-62*	2%	-16%	?	4%
CN(C)c1ccc(/C=N/NC(=O)CCCCCNC(=O)c2ccccc2)cc1	i	-14	-2%	-5%[15.4 µM]	-15%	.
CC(C)(C)CC(C)(C)N=C1Nc2ccc(Cl)cc2N[C@]12C[C@H]1CCCC(=O)N3CC[C@@H](C2)[C@@H]13	.	.	.	.	.	-2%
Cc1ccc2[nH]c(=O)c(CN(Cc3ccccc3)Cc3nnnn3Cc3ccco3)cc2c1	.	.	.	.	.	-22%
COc1cccc(CNc2ccc3[nH]c(=O)[nH]c3c2)c1OCc1ccccc1	i	-32	0%	11%[15.4 µM]	-9%	-1%
N=c1c(C(=O)NCc2ccco2)cc2c(=O)n3ccccc3nc2n1Cc1ccccc1	i	-9	1%	8%	-16%	18µM*
CCC(=O)OCC(=O)c1c(N)n(Cc2ccccc2)c(=O)n(C)c1=O	i	-5	-4%	0%	-2%	-4%
O=C(NNC(=O)C12CC3CC(CC(O)(C3)C1)C2)c1csc(N2CCOCC2)n1	i	0	3%	-21%	-1%	-16%
Cc1n[nH]c(=O)c2c(NC(=O)CSc3nnc(-c4ccncc4)n3C)oc(C)c12	i	-3	1%	?	13%	32µM*
Cc1ccc(-c2cc(C(=O)N3N=C(C(F)F)CC3(O)C(F)F)c3ccccc3n2)cc1C (configuration not stated)	i	-34	-1%	-8%	-22%	25µM*
CC(=O)Nc1cccc(NC(=O)/C=C/c2ccc(S(=O)(=O)N3CCOCC3)cc2)c1	i	-14	.	-18%[15.4 µM]	-7%	-3%
CCc1nc2sc3c(c2c(=S)[nH]1)CC(C)(C)OC3	i	-66*	20%	?	-6%	.
SMILES	pAkt inh	RXFP1 antag	RXFP1 ag	gsp ag	gsp antagonist	ClpP mod
Cc1[nH]n(-c2ccc([N+](=O)[O-])cc2)c(=O)c1C=NCC1CCCO1 (configuration not stated)	i	-8	18%	-11%[15.4 µM]	3%	.
CCc1nc2ccccc2n1CC(=O)N1CCN(S(=O)(=O)c2cccc(C(F)(F)F)c2)CC1	.	-11	0%	-22%	3%	-2%
Cc1cc(C)c(C(=O)N2CCCC(N3CCN(c4cccc(C(F)(F)F)c4)CC3)C2)o1 (configuration not stated)	i	-20	1%	?	50µM*	-1%
CCOCCCn1c(=NC(=O)c2cccnc2)c(C(=O)OCC)cc2c(=O)n3ccccc3nc21	i	-2	7%	?	-10%	20µM*!
CCc1ccc2c(c1)/C(=C/C(=O)c1cccs1)C(=O)N2	i	-92*	1%	-3%	12%	0%
CCC(C)c1ccccc1NC(=O)COC(=O)c1ccc2[nH]c3c(c2c1)CCCC3 (configuration not stated)	i	-7	-2%	-19%	-19%	32µM*
CCN1CCN(C(=O)CCCCCn2c(=O)[nH]c3cc(C(=O)OC)ccc3c2=O)CC1	i	-3	1%	?	-4%	25µM*
COc1ccc(/C=c2\[nH]c(=O)/c(=C/c3ccc(OC)cc3)[nH]c2=O)cc1	.	.	.	.	.	-1%
COc1ccc(CCNC(=O)C(C)n2nc(C)c3sc4ccccc4c3c2=O)cc1OC (configuration not stated)	.	-8	20%	.	.	-13%
O=C(CSc1ccc2nnc(-c3ccncc3)n2n1)NCc1ccco1	i	.	18%	18µM*	10%	-14%
CCc1cc2c(=O)c(Oc3ccccc3)c(C)oc2cc1O	i	17	0%	-8%	?	7.9µM*
Cc1ccc(OCC(=O)NC2CC(C)(C)NC(C)(C)C2)cc1C	i	-82*	-2%	-36%	2%	.
CCCCCCC[n+]1ccc(/C=C/c2c(C)[nH]c3ccccc23)c2ccccc21	.	.	.	.	.	-2%
Cc1ccc(NC(=O)CN2C(=O)NC3(CCc4ccccc43)C2=O)cc1S(=O)(=O)N1CCCCC1 (configuration not stated)	i	7	1%	-3%	-11%	-1%
CC(OC(=O)C1CCN(S(=O)(=O)c2ccc3c(c2)OCCO3)CC1)C(=O)NC1(C#N)CCCCC1 (configuration not stated)	i	6	.	23%	-7%	-3%
COc1ccc(S(=O)(=O)N2CCN(C(=O)COc3ccc4c(C)cc(=O)oc4c3)CC2)cc1	i	-2	-1%	-33%	?	22µM*
COc1cccc(/C=C/C(=O)OCC(=O)Nc2cccc(S(=O)(=O)N3CCCCC3)c2)c1OC	i	-3	3%	-18%[15.4 µM]	-5%	28µM*
O=C(C[n+]1ccc(-c2nnc3n2CCC3)cc1)c1ccc(Cl)c(Cl)c1	i	.	-1%	?	2%	28µM*
CCc1ccc(S(=O)(=O)N(C(C)=O)c2ccc3oc4c(c3c2)CCCC4)cc1	.	.	-2%	.	.	-2%
Cc1cccc(OCCC(=O)NO)c1	.	.	.	.	.	2%
COC(=O)c1c(NC(=O)Cn2cc([N+](=O)[O-])cn2)sc2c1CCC2	i	2	1%	-7%	11%	13µM*
